Only a selection was taken, and hits are over-represented in it overall.
Pf Dd2 growth: qHTS Primary assay for Inhibitors of Plasmodium falciparum Dd2 growth in vitro; P. falciparum Dd2 growth, SYBR Green, 72 h; actives 4.3% (n = 120,000); Potency, µM (series often up to 28.9 µM), for inactives: at the highest dose activity, negative = inhibition, actives largely listed as inhibitors; active means well fitted inhibition curve with a large enough effect;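 further: plate controls were DMSO vehicle for no effect and reference drug for full effect; nearly all actives have a fitted effect of over 65% in size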
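Infected erythrocytes (Dd2, 0.3% parasitemia, 2.5% hematocrit final) are added to compound in RPMI-1640/Albumax II medium, grown 72 h at 37C in low oxygen, then lysed with saponin/Triton-X containing SYBR Green and read by fluorescence.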
An asterisk follows results filed as active; i = inactive; [ ] = remark or other dose. Potency means the concentration at half of the fitted maximal effect.

SMILES	Pf Dd2 growth
Cn1nc(C(=O)N2CCCC(CN3CCCC3)CC2)c2ccccc21 (stereo not given)	3.2µM*
Cn1c2ccccc2c2cnn(CC(=O)NCc3ccc(Cl)cc3)c(=O)c21	22%
CCCn1cc(-c2ccncc2)cc1C(=O)NCc1ccc(OC)cc1	i
Cc1ccccc1Nc1c(-c2ccc(O)cc2)nc2c(C)cccn12	11µM*
Cn1cnc(S(=O)(=O)N2CCC3(CC2)CC(CC(=O)NC2CC2)CCO3)c1 (stereo not given)	-33%
Cc1ccc(Cn2c(SCc3ccc(C(=O)NC4CCCCC4)cc3)nc3ccncc32)cc1	11µM*
O=C1NCCCCCCN(Cc2ccncc2)[C@@H]2CN(S(=O)(=O)c3cccnc3)CC[C@@H]12	-2%
Cc1oc2c(c1C(=O)N1CCCCCC1)CN(Cc1cccc(F)c1)CC2	4µM*
COc1cc(C(=O)N2CCc3c([nH]c4ccccc34)C2c2ccc(F)cc2)cc(OC)c1OC (stereo not given)	4.5µM*
O=C(NCC1CN(C(=O)Cc2ccc3c(c2)OCO3)CC12CN(c1ccccc1)C2)c1ccccc1 (stereo not given)	i
NC(=O)N1CCCC(C(=O)N2CCN(c3nsc4ccccc34)CC2)C1 (stereo not given)	7%
COCc1cc(C[C@@H]2CC[C@H](O)[C@@H](CNC(=O)C(C)(C)C)O2)no1	36%[44.1 µM]
N#Cc1cccc(C(=O)NCC(=O)N2CCCCCNC(=O)CC2c2ccccc2)c1 (stereo not given)	i
Cc1ccc(-c2noc([C@@H]3Cc4nc[nH]c4CN3Cc3ccc(N(C)C)cc3)n2)cc1	i
O=C(Cn1cccc1-c1nc(-c2ccc3c(c2)OCO3)no1)Nc1cc(F)cc(F)c1	5µM*
COc1cccc(NC(c2nnc(-c3ccccc3)o2)c2ccc(F)cc2Cl)c1 (stereo not given)	10µM*
CCn1c2c(c(=O)n3ncc(C(=O)Nc4ccc(F)cc4Cl)c13)CN(Cc1ccc(OC)cc1)CC2	11µM*
CC(=O)N1CCN(C[C@@H]2C=C(C)[C@H](Cc3nnc(-c4cncn4C)o3)C[C@H]2C(C)C)CC1	-12%
C=CCNC(=O)Cc1ccc(N(Cc2ccc(C)cc2)C(=O)c2ccco2)cc1	-2%
O=C(c1cccc2[nH]ccc12)N1CCC([C@@H]2CNC[C@H]2CO)CC1	14%
CN1C(=O)CCC2(CNC(=O)c3cnccn3)CCC=C12 (stereo not given)	17%
C1CC(OCC2CC2)CN1 (stereo not given)	20%
COc1ccc(CNC(=O)NCC23CCC=C2N(C)C(=O)CC3)cc1 (stereo not given)	-17%
COc1ccc(NC(=O)C2CCN(C(=O)c3ncn4c3COC(c3ccccc3)C4)CC2)cc1 (stereo not given)	i
CC(C)(C)C(=O)N1CCC(c2nn(-c3ccc(Cl)cc3)c(=O)[nH]2)CC1	8.9µM*
SMILES	Pf Dd2 growth
O=C(c1ccccc1)N1Cc2[nH]cnc2C[C@H]1c1nc(-c2ccc(Cl)cc2)no1	i
Cc1cc(C(=O)N2C[C@@H]3CCCN4CCC[C@@H]([C@H]34)[C@H]2CCCC(=O)N2CCOCC2)nn1C	-21%
Cc1ccccc1CN1C(=O)c2ccccc2Sc2ccc(C(=O)O)cc21	13%
COc1ccc(C(=O)Nc2ccc(-c3noc([C@@H]4CCCN4Cc4ccco4)n3)cn2)cc1	-1%
C[S+](=O)([O-])N1CC2ON=C(C(=O)NCCc3ccc(Cl)cc3)C2C1 (stereo not given)	6%
COCCOc1cc(=O)n2c(c1C(=O)NCc1ccccc1OC)CCOCC2	-19%
O=C(Nc1ccc2c(c1)OCCO2)N1CCC(c2nc(C3CCOCC3)no2)CC1	i
OC1CCOC2(CCN(Cc3ccc(Br)o3)CC2)C1 (stereo not given)	2%
O=C(Cc1cccc(C(F)(F)F)c1)N1CCCc2ncc(C(=O)N3CCCC[C@@H]3Cc3ccccc3)cc21	11µM*
Cn1nnnc1SCCCNCc1cc(Br)ccc1OCc1ccccc1F	7.9µM*
CCCCN(CC)CCCNC(=O)Cn1ncc2c3ccccc3n(Cc3ccccc3F)c2c1=O	4µM*
CC1CCCCN1CCCNC(=O)Cn1ncc2c3ccccc3n(C)c2c1=O (stereo not given)	i
COc1ccc(Nc2nc(-c3ccccc3)c3cc(Br)ccc3n2)cc1	-18%
CCOc1ccccc1C(=O)NCc1nnc2c(-c3nc(C4CC4)no3)cccn12	3.2µM*
O=C(CN1CCN(c2ccc(Cl)cc2)CC1)Nc1ccc(Cl)c(C(F)(F)F)c1	25%
COCCCN1C(=O)CC(CC(=O)N2CCC(C(O)c3ccccc3)CC2)(c2ccccc2C)C1=O (stereo not given)	-11%
Cc1ccc(C(=O)N2CC(C(=O)NCCc3ccncc3)C3(CCOCC3)C2)cc1 (stereo not given)	0%
COCC(=O)N[C@H]1CC[C@]2(C)CCC([C@H](C)C(=O)NCc3ccc4c(c3)OCO4)[C@H](O)[C@H]2[C@@H]1C (stereo not given in full)	-16%
COc1ccc(-c2ccc3c(c2)C(=O)N2CCN(C(=O)COCC(=O)O)C[C@@H]2C(=O)N3)c(OC)c1	16%
Cc1nn(C)c2ncnc(NCc3nn[nH]n3)c12	-1%
Cn1nc(NC(=O)C2CCS(=O)(=O)C2)c2c(Oc3cccnc3)cccc21 (stereo not given)	-14%
COc1ccc(S(=O)(=O)N2C[C@@H](F)C[C@H]2C(=O)N2CCc3ccccc3C2)cc1	-6%
COCC1CN(Cc2cccnc2)CC12CCNCC2 (stereo not given)	7%
CC(=O)c1ccc(NC(=O)CC2Nc3cc(C)c(C)cc3NC2=O)cc1 (stereo not given)	5µM*
Cc1ccc(CNC(=O)N2CCCCCNC(=O)[C@@H]3CCCC[C@@H]32)cc1	-17%
SMILES	Pf Dd2 growth
COc1cccc(CC(=O)N2CC(C(=O)NCCc3ccncc3)C3(CCOCC3)C2)c1 (stereo not given)	-14%
CCOC(=O)c1sc(N2C(=O)c3oc4cc(C)c(C)cc4c(=O)c3C2c2cccc(O)c2)nc1C (stereo not given)	-4%
CC(C)CN1C(=O)CO[C@H](c2ccc(NC(=O)c3ccc4c(c3)OCO4)cc2)[C@H]1CO	-15%[44.1 µM]
Cn1nccc1C(=O)N1CCOc2ccc(CN3CCc4ccccc4C3)cc2C1	-7%
O=c1c2c(CO)c(-c3ccccc3)nn2ccn1Cc1ccccc1F	-10%
COc1ccc(-c2noc([C@@H](C)NCC3CCCCC3)c2C(=O)O)cc1	-14%[44.1 µM]
O[C@@H]1CN(Cc2ccc(-c3ccn[nH]3)o2)CC[C@H]1c1ccc2c(c1)OCO2	-22%
COc1ccc(C(=O)N2CCC(N3C(=O)[C@H](OC)[C@@H]3c3ccncc3)CC2)cc1	14%
CC(C)CC(=O)N1[C@@H]2CC[C@H]1CC(NC(=O)c1ccc(F)cc1)C2 (stereo not given in full)	-18%
Cc1ccc(-c2cccc(CN3C4CCC3CN(C(=O)c3ccncc3)C4)c2)c(C)c1	-21%
OC1CCOC2(CCN(Cc3ccncc3)CC2)C1 (stereo not given)	6%
Cc1ccsc1C(=O)N1CCc2onc(-c3ccc(F)c(F)c3)c2C1	-15%
COc1ccc(NC(=O)CN2C(=O)NC3(CCC(C(C)(C)C)CC3)C2=O)cc1 (stereo not given)	-10%
CC1=NS(=O)(=O)N(C)C=C1C(=O)OCc1nc(-c2ccc(F)cc2)no1	56%
Cc1cccc(N2CCN(c3ncnc4onc(C)c34)CC2)c1C	-5%
COc1cc(NC(=O)c2cc(C)nc3c2c(C)nn3-c2ccccc2Cl)cc(OC)c1	-28%
COc1ncccc1-c1cc(C(=O)NCCN2CCOCC2)c2c(c1)ncn2C	23%[44.1 µM]

Compound activity (PubChem BioAssay)
